Bioassay records from PubChem BioAssay.
FMDV inh – High Throughput Screening for Foot and Mouth Disease Virus Antivirals. FMDV antiviral cell-based qHTS. Potency, µM (titrated, usually from 57.9 µM), without a hit: at the top dose activity change, negative = inhibition, actives largely listed as inhibitors. AID 1159524, 2015. hit rate 1.2% among 410,000; calls by dose curve; tested in HEK293T cells; also: read-out not given here; potency is read from the fitted curve at half-maximal effect; nearly all actives have a fitted effect of over 45% in size
HCMV antiviral – qHTS Assay for inhibitors of the human cytomegalovirus (HCMV); HFF cells, HCMV-luciferase reporter, 72 h; active compounds read low; AID 1259415, 2018; hit rate 4.5% among 410,000; activity change, negative = inhibition, % at 57.5 µM; in the data active = activity change below about -60%; inconclusive = no clear call, values can overlap the other calls; inactive = above about -39%
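Luciferase read-out from HCMV-luciferase-infected HFFs (MOI 1 PFU/cell) 72 h post infection at 37C; compounds added after 16 h cell attachment; activity normalized between buffer-only basal and Salinomycin (10uM) inhibitor controls.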
VACV mCherry inh – qHTS for Stage-Specific Inhibitors of Vaccinia Orthopoxvirus: mCherry Reporter Primary qHTS; Vaccinia virus mCherry reporter infection, fluorescence; Potency, µM (titrated, usually from 36.5 µM), inactives show top-dose activity change, negative = inhibition, most hits filed as inhibitors; hit rate 0.63% among 310,000; calls by dose curve; tested in A549 cells; also: potency is read from the fitted curve at half-maximal effect; nearly all actives have a fitted effect of over 35% in size
Sm TGR inh – qHTS Assay for the Inhibitors of Schistosoma Mansoni Peroxiredoxins. Schistosoma mansoni thioredoxin glutathione reductase (TGR), Q962Y6. purified TGR, DTNB reduction, TNB absorbance 405 nm. Potency, µM (top dose mostly 114 µM), for the others: at the highest dose activity change, negative = inhibition, most hits filed as inhibitors. hit rate 3% among 360,000. AID 485364, 2010; also: potency is read from the fitted curve at half-maximal effect; nearly all actives have a fitted effect of over 60% in size
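Kinetic colorimetric format: TGR-catalysed, NADPH-driven DTNB reduction monitored via TNB absorbance. Enzyme dispensed at 20 nM; compound exposure 15 min at room temperature before reaction start.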
HCV inh – qHTS Assay for Inhibitors of Hepatitis C Virus (HCV); Huh7.5.1 HCVcc-Cre infection, luciferase reporter, 44 h; Potency, µM (highest dose often 41.8 µM), without a hit: at the top dose activity change, negative = inhibition, actives largely listed as inhibitors; hit rate 3.4% among 340,000; AID 651820, 2012; also: potency is read from the fitted curve at half-maximal effect
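Infectious HCV cell culture screen: compound-treated cells (1,000/well, pre-plated 4 h) are infected with HCVcc-Cre at roughly 0.5 moi and grown 44 h. Infection is quantified by luciferase signal after 15 min substrate incubation at room temperature.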
Vaccinia Venus – qHTS for Stage-Specific Inhibitors of Vaccinia Orthopoxvirus: Venus Reporter Primary qHTS. Potency, µM (titrated, usually from 36.5 µM), for the others: top-dose activity change, negative = inhibition, hits mostly inhibitors. hit rate 0.46% among 330,000. AID 720580, 2013. Vaccinia virus Venus reporter expression, fluorescence; calls by dose curve; tested in A549 cells; also: potency is read from the fitted curve at half-maximal effect; nearly all actives have a fitted effect of over 30% in size
* marks the source's active call; other numbers are inactive results; i = inactive; ? = inconclusive; · = no result shown; ! = not confirmed by another sample; [ ] = dose if it differs, or a comment. An excerpt weighted towards active compounds, which were near 9.3% of everything screened. Unless noted, calls follow the shape of the dose curve; as a rule, active = well fitted curve in the direction sought with a large enough effect; inconclusive = small, poorly fitted or top-dose-only effect, or another doubt; inactive = no such curve, though single readings can be large; an effect the other way counts as inactive or inconclusive. % is scaled to controls: 0 for no effect and ±100 for the full control effect.

SMILES	FMDV inh	HCMV antiviral	VACV mCherry inh	Sm TGR inh	HCV inh	Vaccinia Venus
COc1cc(/C=C(\C#N)c2nc3ccccc3[nH]2)cc(Cl)c1OCc1ccccc1Cl	?	-80.0*	-25.3%	2.9%	·	-23.9%
NC(=S)NN=C1c2cc(Cl)ccc2-c2c1cc(Cl)cc2[N+](=O)[O-]	20µM*	·	-16.2%	·	?	-17.3%
CC(C)CN(c1ccccc1)S(=O)(=O)c1nnc(NC(=O)c2ccco2)s1	9.1%	?	-0.9%[7.34 µM]	35.5µM*!	9.2%	0.0%[7.34 µM]
O=C(c1ccccc1)c1ccc(C(=O)N2CCN(c3ccccc3O)CC2)cc1	?	-64.8*	-13.6%	·	·	-6.6%
O=c1cc(-c2ccccc2Br)[nH]c2ccccc12	·	-89.8*	·	·	·	·
O=C(COC(=O)c1ccc(F)c([N+](=O)[O-])c1)NC(=O)NCc1ccccc1	31.6µM*	-12.1	-1.6%	·	?	-18.2%
O=C(NCc1ccco1)c1ccccc1F	-7.5%	9.0	·	44.7µM*	0.0%	·
CC1CCN(C(=O)Nc2ccc3nc(-c4ccco4)c(-c4ccco4)nc3c2)CC1	·	·	-5.5%	·	·	6.7%
CCc1nnc(N2CCN(c3ncnc4c3oc3ccccc34)CC2)s1	22.4µM*	?	-12.3%	-31.0%	-5.7%	-6.3%
Cc1cccn2c(=O)c3cc(C#N)c(=NC(=O)c4ccccc4)n(Cc4ccco4)c3nc12	-29.2%	1.1	-20.3%	·	3.98µM*	?
FC(F)(F)c1ccc(CN2C[C@@H]3C(c4ccc(Cl)nc4)C4(c5ccccc5)CC3(C4)[C@H]2c2ccccc2)cc1 (stereo partly specified)	-10.4%	-65.1*	?	?	-6.1%	?
CCN(CC)C(=O)[C@H]1CC(CC(=O)NCCN2CCOCC2)C(=O)N2CCc3c([nH]c4ccc(OC)cc34)[C@]12C (stereo partly specified)	-18.2%	-18.8	i	·	3.8%	-12.4%
O=C(NNC(=O)c1ccccc1OCc1ccc(F)cc1)c1ccccc1O	-21.8%	-94.8*	?	-11.1%	6.31µM*	?
O=C1/C(=C\c2cccc(O)c2)SC(=S)N1Cc1ccccc1	-0.2%	-74.3*	·	0.3%	-13.5%	·
COc1cccc(CCN2CCC(CNS(=O)(=O)c3cc(-c4cc(C)no4)ccc3OC)CC2)c1	?	0.0	·	6.6%	7.94µM*	·
COc1ccc(/C=N/n2c(C)nc3sc(C)c(C)c3c2=O)cc1	4.0%	?	8.6%	13.3%	15.7%	-15.1%
O=S(=O)(c1cc(-c2nnc(-c3ccc(Br)cc3)o2)ccc1Br)N1CCCCCC1	?	·	·	-16.0%	?	-0.8%
Cc1cccc(OCCC(=O)Nc2ccc(S(=O)(=O)N3CCCC3)cc2)c1	?	1.5	·	-19.5%	?	-29.0%
CCOc1ccc(S(=O)(=O)NCCC(=O)N2CCN(c3ccccc3O)CC2)cc1	-21.8%	-17.8	-17.1%	-5.0%	-26.9%	?
COc1ccc(-c2nc3ncccc3o2)cc1NC(=O)c1cccs1	-18.7%	-20.3	8.2%	6.4%	-19.9%	-3.9%
O=C(C1=C(O)C(=O)N(CCN2CCOCC2)C1c1cccnc1)c1cc2ccccc2o1 (stereo unspecified)	-6.8%	-14.4	·	?	0.1%	·
O=C(N/N=C/c1ccccn1)c1cccc([N+](=O)[O-])c1	-1.8%	-14.0	-5.9%	45.7%	-8.6%	-9.7%
COc1ccc(Br)cc1C(=O)Nc1ccccc1N1CCN(C(=O)c2ccccc2)CC1	0.0%	?	?	1.1%	11.2µM*	?
O=C(C1=C[C@@H](c2ccc(Br)cc2)C[C@@H](OCc2ccc(CO)cc2)O1)N1CCOCC1	2.9%	-13.9	-4.4%	0.0%	9.2%	-17.5%
CCS(=O)(=O)N1CCC(C(=O)NCc2ccco2)CC1	13.6%	31.2	-8.8%	0.0%	19.2%	-3.6%
SMILES	FMDV inh	HCMV antiviral	VACV mCherry inh	Sm TGR inh	HCV inh	Vaccinia Venus
COc1cc(NC(=O)c2cccs2)ccc1NC(=O)c1ccco1	35.7%	41.3	-23.9%	2.6%	?	?
CN1CCN(CCCNC(=O)c2ccc(/C=C3\Sc4ccccc4N(Cc4ccccc4F)C3=O)cc2)CC1	2.1%	-63.4*	·	1.7%	10µM*	·
CC(NC(=O)CN1c2cccc3cccc(c23)S1(=O)=O)c1ccccc1 (stereo unspecified)	-20.8%	-10.2	?	·	·	-24.5%
Cc1nc2ccccn2c1C(=O)Nc1ccc2c(c1)OCCO2	-19.3%	12.5	-8.3%	-32.7%	15.5%	-0.3%
O=C(CCS(=O)(=O)c1ccccc1)N1CCN(c2cccc(C(F)(F)F)c2)CC1	-15.2%	-31.0	-8.3%	?	?	-12.5%
COc1ccc(C(=O)Nc2ccc3c(c2)OCCO3)cc1S(=O)(=O)N1CCOCC1	-8.8%	48.4	·	-4.8%	?	·
O=C(Nc1ccc(Oc2ccccc2)nc1)C1CCN(Cc2ccccc2)CC1	-2.9%	-21.0	·	-18.3%	?	·
CCCS(=O)(=O)N1CCN(Cc2ccc(OCc3ccccc3)c(OC)c2)CC1	·	?	-24.4%	·	10µM*	-20.1%
CC(C)n1cc(CN2CCCC(C(=O)Nc3cccc(-c4cc5ccccc5[nH]4)c3)C2)cn1 (stereo unspecified)	?	-33.0	11.2µM*	-10.3%	11.2µM*	?
O=C(O)CC12CC3CC(C1)CC(n1ncc(NCc4ccco4)c(Cl)c1=O)(C3)C2	-11.5%	2.8	i	11.2µM*	23.0%	0.8%
O=C(NCc1ccco1)NC12CC3CC(CC(C3)C1)C2	0.0%	-1.0	·	-0.5%	6.8%	-23.3%
O=C(NCC1CCOCC1)c1cc(COc2ccc(F)cc2F)on1	-16.7%	?	·	0.3%	-4.6%	·
CC(C)(C)C(=O)N1CCN(c2ccc(NC(=O)c3ccc4c(c3)OCCO4)cc2)CC1	31.6µM*	-67.5*	-21.5%	-8.0%	10µM*	-14.5%
Cc1noc(C)c1S(=O)(=O)Nc1ccc(C(=O)N2CCN(c3cccc(Cl)c3)CC2)cc1	-13.9%	-36.4	-0.1%	2.0%	4.3%	-15.3%
CCOC(=O)c1c(NC(=O)CCN2C(=O)c3ccccc3C2=O)sc(C(=O)OC(C)C)c1C	3.1%	2.9	·	-7.3%	?	·
O=C(Nc1ccc(N2CCN(C(=O)c3ccc(Cl)cc3)CC2)cc1)c1ccc2c(c1)OCCO2	11.2µM*	-92.0*	?	0.0%	7.08µM*	?
CC(/C=N/n1c(-c2ccc(C)cc2)n[nH]c1=S)=C\c1ccco1	0.9%	17.3	-5.2%	-25.0%	-11.1%	-11.0%
O=C(NCc1cccnc1)Nc1ccc(F)cc1F	20.1%	44.8	-3.9%	1.7%	3.2%	-7.3%
COc1cccc2sc(NN)nc12	32.6%	29.1	-15.2%	14.2%	-3.1%	-3.9%
